SW480 rereplic = inducers of DNA re-replication in SW480 colon cancer cells; SW480 DNA re-replication, Hoechst DNA content imaging, 48 h; AID 624297; actives 1.8% (n = 340,000); Potency, µM (doses to about 46.1 µM), for the others: at the top dose re-replication activation, hits mostly activators; also: % of control where 0% means no effect; nearly all actives have a fitted effect of over 55% in size
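Image-based read-out: total Hoechst fluorescence of nuclei (405 nm excitation, 500-530 nm emission), with hits raising the fraction of high-intensity nuclei. SW480 colon cells incubated 48 hr with compounds at 37 C.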
PINK1 modulator = changes PINK1 expression; actives 0.2% (n = 410,000); Potency, µM (titrated, usually from 76.6 µM), for inactives: at the highest dose activation (PINK1 increase), hits mostly activators; PINK1 immunofluorescence, high-content cytometry, 24 h; AID 624263; active = well fitted activation curve with a large enough effect; inconclusive = small, poorly fitted or top-dose-only effect; cell line not stated here; also: % of control where 0% means no effect; nearly all actives have a fitted effect of over 65% in size
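Compound titrations (5 concentrations, 24 h) on a stable cell line; DMSO and CCCP controls. Endpoint: fixed-cell PINK1 immunofluorescence with mitochondrial, cell and nuclear markers, scanned by microplate cytometer.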
KB-V1 cytotox = KB-V1 MDR subline cytotoxicity; KB-V1 MDR cells viability, CellTiter-Glo, 72 h; Potency, µM (titrated, usually from 46.1 µM), most hits filed as cytotoxic; actives 3.4% (n = 400,000); AID 1347076; also: % is scaled to controls: 0 for no effect and ±100 for the full control effect; nearly all actives have a fitted effect of over 60% in size
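Cells of the MDR subline KB-V1 are plated, dosed with compound at multiple concentrations, and incubated 72 h at 37 degrees C; CellTiter-Glo is then added and luminescence read after 10 min.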
TSG101-PTAP inh = blocks PTAP/TSG101 interaction to inhibit HIV-1 budding | 340,000 tested, under 10 active | Fluorescence polarization, FITC-PTAP peptide / Tsg101 binding | Potency, µM (titrated, usually from 115 µM), inactives show top-dose activity change, negative = inhibition, hits mostly inhibitors | Q99816; active = well fitted inhibition curve with a large enough effect in the main read-out, with a control signal flat, not every such curve was filed as active; inconclusive = small, poorly fitted or top-dose-only effect, or effect the other way, or a change in a side signal; inactive = no such curve, though single readings can be large or run the other way; also: % of control where 0% means no effect
Target sequence (Q99816 whole entry, looked up): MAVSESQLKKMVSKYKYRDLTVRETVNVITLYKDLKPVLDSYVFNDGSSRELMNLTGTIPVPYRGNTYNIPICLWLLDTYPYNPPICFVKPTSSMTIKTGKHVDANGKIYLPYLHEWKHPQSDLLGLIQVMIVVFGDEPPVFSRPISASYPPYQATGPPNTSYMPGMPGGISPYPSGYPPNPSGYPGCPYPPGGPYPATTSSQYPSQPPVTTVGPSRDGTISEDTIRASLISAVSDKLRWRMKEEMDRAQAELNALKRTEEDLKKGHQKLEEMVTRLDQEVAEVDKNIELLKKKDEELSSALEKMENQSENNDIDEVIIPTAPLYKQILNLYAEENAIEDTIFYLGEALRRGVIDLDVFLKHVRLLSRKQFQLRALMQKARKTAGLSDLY
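Fluorescence polarization binding of Tsg101 binding domain (10 uM final) to FITC-labeled PTAP peptide (50 nM final) in HEPES pH 7.5 buffer with NaCl, Tween 20, EDTA, TCEP. Compounds added before peptide; binding 20 min at RT.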
MCF10A rereplic = inducers of DNA re-replication in MCF 10A breast cells; MCF 10A DNA re-replication, Hoechst nuclear intensity, 48 h; Potency, µM (titrated, usually from 46.1 µM), inactives show at the top dose activity, positive = re-replication, hits mostly activators; actives 2.9% (n = 350,000); AID 624296; also: % of control where 0% means no effect; nearly all actives have a fitted effect of over 50% in size
KB-3-1 cytotox = KB-3-1 parental cell cytotoxicity. KB-3-1 viability, CellTiter-Glo ATP luminescence, 72 h. Potency, µM (highest dose often 46.1 µM), most hits filed as cytotoxic. actives 1.4% (n = 400,000). AID 1347075; also: % is scaled to controls: 0 for no effect and ±100 for the full control effect; nearly all actives have a fitted effect of over 60% in size
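Parental KB-3-1 adenocarcinoma cells in phenol-red-free DMEM with 10% FBS were pin-treated with compounds at several concentrations, incubated 72 h at 37 °C, and viability read by CellTiter-Glo luminescence; concentration-effect curves were fitted after normalization.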
* marks the source's active call; other numbers are inactive results; i = inactive; u = inconclusive; x = not tested or not shown; ! = not active in a repeat; [ ] = remark or other dose. Most compounds without a hit are left out; they make up all but 6.8% or so of the library. Unless noted, calls follow the shape of the dose curve; as a rule, active = well fitted curve in the direction sought with a large enough effect; inconclusive = small, poorly fitted or top-dose-only effect, or another doubt; inactive = no such curve, though single readings can be large; an effect the other way counts as inactive or inconclusive. Potency is read from the fitted curve at half-maximal effect.

SMILES | SW480 rereplic | PINK1 modulator | KB-V1 cytotox | TSG101-PTAP inh | MCF10A rereplic | KB-3-1 cytotox
CC(C)CC(=O)Nc1nc2nc(-c3ccccc3)cc(=O)n2[nH]1 | x | 0% | u | x | x | i
CCc1ccc(CNC(=O)CSc2cc(=O)n(C)c3ccc(Cl)cc23)cc1 | x | 4% | i | x | x | i
Cc1cccc(NC(=O)c2onc3c2CCCC3)n1 | -9% | 2% | 13µM* | -4% | 4% | u
CC(C)(C)OC(=O)NCc1ccc(CNC(=O)c2[nH]cnc2C(=O)NC2CCN(C(=O)OC(C)(C)C)CC2)cc1 | -7% | 12% | i | x | 18µM* | u
CNC(=S)N=Nc1c(O)[nH]c2ccccc12 | 11% | 2% | u | -2% | 11% | i
Cn1cccc1C1C=C(c2ccc(C(C)(C)C)cc2)Nc2ncnn21 (stereo unspecified) | u | 2% | 16µM* | -4% | u | u
Cc1ccc(Cl)cc1NC(=O)c1ccc(NC(=O)N2CCSc3ncccc32)cc1 | x | -2% | i | x | x | i
CCc1cccc(NC(=O)Cn2c(=O)n3nc(-c4cccc(F)c4)nc3c3ccccc32)c1 | x | 5% | i | x | x | i
O=C(Nc1ccccc1)N(Cc1cccs1)c1ccc(F)cc1 | x | 1% | i | x | x | i
CCCCCc1c(-c2ccc(Cl)cc2)ncn1CCc1ccccc1OC | x | 0% | 12µM* | x | x | u
CC(C)Cn1c(-c2csc3ccccc23)n[nH]c1=S | 6% | 1% | 16µM* | -2% | 11% | i
CCOc1cc(C2Nc3cccc4cccc(c34)N2)ccc1O | u | 0% | 15µM* | -6% | 8% | u
O=[N+]([O-])c1cc(C(F)(F)F)ccc1NCCc1c[nH]c2ccc(O)cc12 | 13% | 11µM* | i | -1% | -8% | i
CC(C)(C)OC(=O)N1CCC(c2c(C(=O)NCCN3CCOCC3)cnn2-c2ccc(F)cc2F)CC1 | x | -1% | u | x | x | i
CC(=O)[C@H]1CC[C@H]2[C@@H]3CCC4=CC(=O)CC[C@]4(C)[C@H]3CC[C@]12C | -1% | 9% | 5.8µM*! | -1% | -2% | 13µM*!
Cc1ccc(N2C(=O)c3n[nH]c(C)c3C2c2ccc(C(C)C)cc2)cc1 (stereo unspecified) | x | -1% | i | x | x | u
Cc1cc2nc(/C=C/c3nc4cc(C)c(C)cc4[nH]3)[nH]c2cc1C | 23µM* | 4% | i | 7% | u | i
COc1cc(CN2CCC(C(=O)NC(c3ccc(F)cc3)c3ccc4ccccc4n3)CC2)cc(OC)c1 (stereo unspecified) | x | -1% | u | x | x | 5.2µM*
CCCCN1C(=O)C(O)(CC(=O)c2ccc(C)cc2C)c2cc(Br)ccc21 (stereo unspecified) | x | 9% | i | x | x | i
CN(C)CCNc1ncnc2c1sc1nc(N3CCCC3)c3c(c12)CC(C)(C)OC3 | u | 0% | u | -4% | u | i
O=C1OCCN1C(=O)[C@H]1[C@H](c2ccc(F)cc2)C(c2ccc(F)cc2)=NN1c1ccc(Br)cc1 | u | -1% | u | 1% | u | i
CCCn1c(=N)n(CC(O)COc2cccc(C)c2)c2ccccc21 (stereo unspecified) | 11% | -1% | 15µM* | -3% | 3% | u
Cc1nc(N)sc1-c1csc(Nc2ccccn2)n1 | -1% | -2% | i | -4% | 3% | i
COc1cccc(NC(=S)N(CCc2c(C)[nH]c3ccc(C)cc23)Cc2cccs2)c1 | u | 9% | u | -2% | -2% | 16µM*
CCC(C)C(NC(=O)C1CCC(C)CC1)C(=O)Nc1cc(OC)ccc1OC (stereo unspecified) | 25% | u | 2.6µM* | -3% | 15% | i
SMILES | SW480 rereplic | PINK1 modulator | KB-V1 cytotox | TSG101-PTAP inh | MCF10A rereplic | KB-3-1 cytotox
Cc1ccc2nc(N3CCN(c4cccc(C(F)(F)F)c4)CC3)c3nnnn3c2c1 | x | 2% | x | x | x | x
COc1ccc(CN2CCCC(n3cc(C(=O)N4CCCCC4)nn3)C2)c(OC)c1C (stereo unspecified) | x | -1% | x | x | x | x
O=C(Cc1ccc(Br)cc1)Nc1cccc(-c2cn3c(n2)SCC3)c1 | u | 10% | 8.2µM* | -1% | u | u
CCCNC(=O)C1CC(=O)N(c2ccc(OCc3ccc(F)cc3)cc2)C1 (stereo unspecified) | -67% | 4% | i | -2% | 0.65µM* | i
CCCN(CCC)C(=O)CCSCCC(=O)N(CCC)CCC | -1% | 0% | 18µM* | -1% | 1% | i
CCOC(=O)c1cnc(SC)nc1Sc1ccccc1Cl | -5% | 18% | i | 0% | u | i
CN(C)CC(C)(O)c1ccc2c(c1)CN(Cc1cccn1-c1cccnc1)CCO2 (stereo unspecified) | x | -1% | x | x | x | x
COCCNC(=O)CSc1nc(-c2ccc(F)cc2)[nH]c1-c1ccc(Cl)cc1 | x | 0% | i | x | x | i
Cc1cnc(C(=O)N2CCc3c([nH]c4ccccc34)C2c2ccc(F)cc2)cn1 (stereo unspecified) | 13% | 0% | i | -6% | 4% | u
COc1cccc(NC(=O)C2CCCN(c3nnc(-n4c(C)ccc4C)s3)C2)c1 (stereo unspecified) | x | 0% | x | x | x | x
Cc1ccc(NC(=S)N(Cc2cccs2)Cc2cc3cc(C)ccc3[nH]c2=O)cc1 | -6% | 6% | i | -3% | 16% | u
COc1ccc(-c2cc(=O)oc3c(C)c(OCC(=O)N(C)C)ccc23)cc1 | -9% | 2% | i | -2% | -4% | u
COc1ccc(-c2cn(-c3ccc(OC)cc3)c3[n+]2-c2ccccc2CC3)cc1 | -3% | u | i | -3% | 0% | 3.7µM*
COc1ccc(Cl)cc1NC(=O)Cn1nnc(C(=O)NCc2cccs2)c1N | x | 4% | u | x | x | 7.3µM*
O=c1c(-c2cccc(Cl)c2)nc2cncnc2n1C1CC1 | x | -1% | x | x | x | x
O=C(CC1SC(=Nc2ccccc2)N(Cc2ccccn2)C1=O)Nc1ccc(Br)cc1 (stereo unspecified) | 16µM* | u | u | -4% | 23µM* | i
